Our source for the outcome, activity, negative = inhibition and Potency values is PubChem BioAssay (NCATS).

Records with an inconclusive call do not appear. Unmarked numbers belong to inactive results. Activity calls are given as the source filed them. Unless noted, calls follow the shape of the dose curve; as a rule, active = well fitted inhibition curve with a large enough effect; inconclusive = small, poorly fitted or top-dose-only effect; inactive = flat fitted curve, though single readings scatter.

Tested on in the first test: not listed separately
The test is described as follows: S16 Schwann cell PMP22 intronic element beta-lactamase assay (AID 624044; calls by dose curve;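 also: 0% = DMSO and -100% = potassium clavulanate positive control; nearly all actives have a fitted effect of over 15% in size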). Particulars: S16 rat Schwann cells, PMP22 element beta-lactamase FRET, 24 h; series mostly up to 38.3 µM. Put shortly:
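Rat S16 Schwann cells with beta-Lac driven by a PMP22 intronic element, compound-treated 24 h at 37 °C. LiveBLAzer FRET B/G read: 460 nm normalized to potassium clavulanate vs DMSO; 535 nm FRET as viability; concentration-effect curves classified.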
As for `CN(C)[C@H]1C(=O)C(C(=O)NCN2CCCC2)=C(O)[C@]2(O)C(=O)C3=C(O)c4c(O)cccc4[C@](C)(O)[C@H]3C[C@H]12`, the compound was called inactive.

As to `C[C@]12CC[C@H]3c4ccc(O)cc4CC[C@@H]3[C@H]1CC[C@@H]2OC(=O)CCC1CCCC1`, the compound was called inactive.

For `O=C(O)[C@@H](S)[C@H](S)C(=O)O`, the call was inactive.

As for `CC(C)(C)NC[C@@H](O)c1ccc(O)c(CO)n1`, the result was inactive.

Turning to `NS(=O)(=O)c1cc2c(cc1Cl)N[C@H](Cc1ccccc1)NS2(=O)=O`, the result was inactive.

Tested on in another test: not listed separately
Briefly: qHTS profiling for inhibitors of Plasmodium falciparum proliferation (AID 504749). Also: nearly all actives have a fitted effect of over 60% in size. Also: potency is read from the fitted curve at half-maximal effect.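 As to activity, negative = inhibition: 0% = DMSO vehicle and full inhibition = artemisinin control.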 Particulars: P. falciparum in erythrocytes, SYBR Green DNA, 72 h; at 28.7 µM (top of the series); parasite line A. Put shortly: (§1)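 P. falciparum-infected erythrocytes (0.3% parasitemia, 2.5% hematocrit final) were exposed to compounds for 72 h at 37 C in 5% CO2, then lysed with SYBR Green buffer overnight at room temperature; parasite DNA fluorescence was normalized to artemisinin and DMSO controls.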
`CN(C)[C@H]1C(=O)C(C(=O)NCN2CCCC2)=C(O)[C@]2(O)C(=O)C3=C(O)c4c(O)cccc4[C@](C)(O)[C@H]3C[C@H]12`: the activity, negative = inhibition is 9.1%.

As to `C[C@]12CC[C@H]3c4ccc(O)cc4CC[C@@H]3[C@H]1CC[C@@H]2OC(=O)CCC1CCCC1`, the activity, negative = inhibition is 5.91%.

`Cc1cn([C@H]2C[C@H](N=[N+]=[N-])[C@H](CO)O2)c(=O)[nH]c1=O`: the activity, negative = inhibition is 7.02%.

With `CC(C)(C)NC[C@@H](O)c1ccc(O)c(CO)n1`, the activity, negative = inhibition is 8.88%.

As for `NS(=O)(=O)c1cc2c(cc1Cl)N[C@H](Cc1ccccc1)NS2(=O)=O`, the activity, negative = inhibition is 6.22%.

Still in this test, the particulars now being: P. falciparum in erythrocytes, SYBR Green DNA, 72 h; at 28.7 µM (top of the series); parasite line B.
Turning to `CN(C)[C@H]1C(=O)C(C(=O)NCN2CCCC2)=C(O)[C@]2(O)C(=O)C3=C(O)c4c(O)cccc4[C@](C)(O)[C@H]3C[C@H]12`, the activity, negative = inhibition is 1.72%.

As for `C[C@]12CC[C@H]3c4ccc(O)cc4CC[C@@H]3[C@H]1CC[C@@H]2OC(=O)CCC1CCCC1`, the activity, negative = inhibition was 2.07%.

Turning to `Cc1cn([C@H]2C[C@H](N=[N+]=[N-])[C@H](CO)O2)c(=O)[nH]c1=O`, the activity, negative = inhibition is 2.08%.

Turning to `CC(C)(C)NC[C@@H](O)c1ccc(O)c(CO)n1`, the activity, negative = inhibition was 0.372%.

Turning to `NS(=O)(=O)c1cc2c(cc1Cl)N[C@H](Cc1ccccc1)NS2(=O)=O`, the activity, negative = inhibition is -2.36%.

For another test, the system named is 3D7. Described as above. Particulars: P. falciparum in erythrocytes, SYBR Green DNA, 72 h; series mostly up to 28.7 µM. Put shortly: as §1
For the compound `CN(C)[C@H]1C(=O)C(C(=O)NCN2CCCC2)=C(O)[C@]2(O)C(=O)C3=C(O)c4c(O)cccc4[C@](C)(O)[C@H]3C[C@H]12`, the Potency result was “inactive”.

Regarding `Cc1cn([C@H]2C[C@H](N=[N+]=[N-])[C@H](CO)O2)c(=O)[nH]c1=O`, the Potency entry was “inactive”.

Take `O=C(O)[C@@H](S)[C@H](S)C(=O)O`: the Potency was 8.91 µM (active).

In the case of `CC(C)(C)NC[C@@H](O)c1ccc(O)c(CO)n1`, the Potency result was “inactive”.

As for `NS(=O)(=O)c1cc2c(cc1Cl)N[C@H](Cc1ccccc1)NS2(=O)=O`, the Potency result is “inactive”.
